# Several values for one entry are separate records, joined by “and”; a condition that tells them apart may be missing. Identical values can stand only once. Compounds without any hit were thinned out: in the full panel of roughly 83,000, 20% have a hit.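 48-hour exposure, single concentration, 96-well plates; percent growth endpoint where 0 means no net growth. Active: below 10.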 Activity calls are given as the source filed them.
# Test system: HCT-116 colon
# Test: NCI-60 one-dose screen, 48 h (100 = growth as untreated, 0 = no growth, -100 = all killed)
# Conditions: 10 µM
row,Compound,growth
1,CC/C(=C(\c1ccc(O)cc1)c1ccc(OCCN(C)C(=O)COCCNC(=O)Cc2ccc3c(c2)CN([C@@H]2CCC(=O)NC2=O)C3=O)cc1)c1ccccc1,99.6% (inactive)
2,CC/C(=C(\c1ccc(O)cc1)c1ccc(OCCN(C)C(=O)CCOCCNC(=O)c2ccc3c(c2)CN([C@@H]2CCC(=O)NC2=O)C3=O)cc1)c1ccccc1,94.8% (inactive)
3,CC/C(=C(/c1ccc(O)cc1)c1ccc(OCCN(C)C(=O)CCOCCNC(=O)Cc2ccc3c(c2)CN([C@@H]2CCC(=O)NC2=O)C3=O)cc1)c1ccccc1,92.4% (inactive)
4,CC/C(=C(/c1ccc(O)cc1)c1ccc(OCCN(C)C(=O)COCCOCCNC(=O)c2ccc3c(c2)CN([C@@H]2CCC(=O)NC2=O)C3=O)cc1)c1ccccc1,102% (inactive)
5,CC/C(=C(\c1ccc(O)cc1)c1ccc(OCCNC)cc1)c1ccccc1,62.4% (inactive)
6,CC/C(=C(/c1ccc(O)cc1)c1ccc(OCCN(C)C(=O)COCCOCCNC(=O)Cc2ccc3c(c2)CN([C@@H]2CCC(=O)NC2=O)C3=O)cc1)c1ccccc1,101% (inactive)

# Same assay, conditions: 10 µM unless noted
row,Compound,growth
1,N#CC1=C(c2cccs2)Nc2c(c(-c3ccccc3)nn2-c2ccccc2)C12C(=O)Nc1ccccc12 (configuration not stated),5.53% (active)
2,O=C1CC(c2ccc(I)cc2)OC2C=Cc3ccccc3C12 (configuration not stated),98.9% (inactive)
3,COc1ccc([C@H]2C(C(=O)c3ccc(Cl)cc3)C3(N[C@@H]2c2ccccc2)C(=O)Nc2ccccc23)cc1 (some centres not stated),26.1% (inactive)
4,COc1ccc2c(c1)N=c1c-2cc2c(O)[nH]c(=S)n2c1=O,28.6% (inactive)
5,Cc1cc(N=C(N)c2ccccc2)ccc1OCCCCCCCCn1ccnc1,11.4% (inactive)
6,CS(=O)(=O)Nc1cc(-c2ccc3ncnc(N4CCc5cc(F)c(Cl)cc54)c3c2)cnc1Cl,23.6% (inactive)
7,COc1cc(NC(=O)C(C)C)ccc1C(=O)NC(=S)Nc1ccc(S(N)(=O)=O)cc1,106% (inactive)
8,CC1=C(C(=O)OC(C)C)C(c2ccc(O)cc2)NC(=O)N1 (configuration not stated),97.1% (inactive)
9,COc1cccc(/C=C/c2nc3ccccc3c(=O)n2CC(=O)Nc2ccccc2)c1,35.7% (inactive)
10,COC(=O)c1c(C(=O)OC)c2ccc3c4ccccc4ccc3n2c1C(=O)OC,97.7% (inactive)
11,CCCCCCCCc1cccc(CC(=O)Nc2ccc(C)cc2C(=O)O)c1,28.1% [25 µM] (inactive)
12,O=C(c1cc2cc(OCCCN3CCC3)ccc2[nH]1)N1C[C@@H](CCl)c2c1cc(OCc1ccccc1)c1ccccc21,-80.6% (active)
13,CC(C)(C)OC(=O)N1CCC2(CC1)Oc1ccccc1[C@H]1CC(c3ccc(Br)cc3)=NN12,74.1% (inactive)
14,COc1ccc(NC2=C(I)C(=O)C(C)=C(C)C2=O)cc1,-3.05% (active)
15,CC[C@]12C=CCN3CC[C@@]4(c5ccc(OC)cc5N(C)[C@H]4[C@@](O)(C(=O)OC)[C@@H]1OC(=O)CCCC[P+](c1ccc(F)cc1)(c1ccc(F)cc1)c1ccc(F)cc1)[C@@H]32,23.4% (inactive)
16,FC(F)(F)c1cc2c(Cl)ncnc2n1CCN1CCCCC1,8.04% (active)
17,O=C(CSc1nnc(-c2ccc(-c3nc4ccc(Cl)cc4[nH]3)cc2)o1)Nc1ccccc1,5.65% (active)
18,Cc1cccc(NCC(=O)N2CCN(c3ncnc4c3cnn4-c3ccccc3)CC2)c1,58.7% (inactive)
19,CS(=O)(=O)c1ccc(-n2nc(C(=O)NCc3ccccc3)cc2-c2ccc(Cl)cc2)cc1,69.6% (inactive)
20,CS(=O)(=O)Nc1cccc(-n2c(COc3ccc(OC(F)(F)F)cc3)nc3ccccc32)c1,85.9% (inactive) and 104% (inactive)
21,O=C(CSc1nc2sc3c(c2c(=O)n1-c1ccc(Cl)cc1)CCCC3)NNC(=O)c1ccc(Br)cc1,64% (inactive)
22,O=C(c1ccc(Cl)cc1)C1[C@H](c2ccccc2Cl)[C@@H](c2ccccc2)NC12C(=O)Nc1ccccc12 (some centres not stated),-91.3% (active)
23,O=C1NC(=NC23CC4CC(CC(C4)C2)C3)N/C1=C\c1ccc2ncccc2c1,3.24% (active)
24,N#CC1=C(c2ccco2)Nc2c(c(-c3ccccc3)nn2-c2ccccc2)C12C(=O)Nc1ccc(Cl)cc12 (configuration not stated),-73.1% (active)
25,O=C(c1ccc(O)cc1)C1[C@H](c2ccccc2Br)[C@@H](c2ccccc2)NC12C(=O)Nc1ccccc12 (some centres not stated),55.2% (inactive)
26,c1ccc(CSc2nnc(-c3ccc4nc(-c5ccccc5)[nH]c4c3)o2)cc1,2.99% (active)

# — PubChem BioAssay (NCI)
